HTR5A inv ctr: counter-screen for OPRM1-OPRD1 inverse agonists: human HTR5A inverse agonism; P47898; HTR5A cell line, luminescence; inhibition, % at 9.3 µM; 0.083% of 340,000 active; AID 504634; in the data active = inhibition mostly above about 23%, no sharp cut-off; inactive = mostly below about 18%;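 also: 0% = cells with DMSO and 100% = no-cell wells with DMSO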
HTR2A ag: agonists of mouse serotonin 5-HT2A receptor (HTR2A); P35363; CHO-K1 mHTR2A beta-arrestin complementation, luminescence; percent of 30 µM serotonin response; activation, % at 7.6 µM; 0.66% of 360,000 active;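 active = activation above a run cutoff, the mean activation of all tested compounds plus 3 SD, cut at about 14% in these data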;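 also: 0% = plate median of compound wells and 100% = 30 µM serotonin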
Target sequence (P35363 whole entry, looked up): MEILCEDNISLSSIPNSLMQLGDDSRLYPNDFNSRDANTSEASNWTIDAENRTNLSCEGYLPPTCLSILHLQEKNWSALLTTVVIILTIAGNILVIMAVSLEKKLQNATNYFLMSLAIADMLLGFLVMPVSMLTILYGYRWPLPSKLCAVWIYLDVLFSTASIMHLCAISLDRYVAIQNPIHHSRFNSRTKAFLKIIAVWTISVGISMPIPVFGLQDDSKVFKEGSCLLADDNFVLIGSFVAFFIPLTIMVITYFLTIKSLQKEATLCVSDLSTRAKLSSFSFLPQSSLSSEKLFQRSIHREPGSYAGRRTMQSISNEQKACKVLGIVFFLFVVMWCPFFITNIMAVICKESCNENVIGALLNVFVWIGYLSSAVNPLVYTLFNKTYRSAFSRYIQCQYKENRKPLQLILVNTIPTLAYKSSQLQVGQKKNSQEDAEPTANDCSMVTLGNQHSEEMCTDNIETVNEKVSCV
MOR-DOR inv ag: inverse agonists of human mu-delta opioid receptor heterodimerization; P35372+P41143; cell-based MOR-DOR heterodimer luminescence, inverse agonism; inhibition, % at 9.3 µM; 0.21% of 340,000 active; in the data active = inhibition above about 22%, passing the limit was not always enough;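 also: 0% = cells with DMSO and 100% = wells without cells with DMSO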
HTR5A ag: activates human HTR5A in OPRM1-OPRD1 agonist counter-screen; AID 504692; P47898; HTR5A agonist assay, luminescence, cell-based; 0.61% of 340,000 active; activation, % at 9.3 µM; in the data active = activation mostly above about 9.5%, no sharp cut-off; inactive = mostly below about 7.6%;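 also: 0% = cells with vehicle only and 100% = reference agonist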
OPRM1-OPRD1 ag: agonists of human mu-delta opioid receptor heterodimerization. cells, OPRM1-OPRD1 heterodimerization, luminescence. P35372+P41143. 0.3% of 340,000 active. activation, % at 9.3 µM; in the data active = activation above about 18%;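 also: 0% = vehicle-treated cells and 100% = reference agonist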
HGIII-sPLA2 inh: Inhibits HGIII-sPLA2 liposome hydrolysis, primary screen; Q9NZ20; QFRET BODIPY PC-A2 liposome hydrolysis, fluorescence; inhibition, % at 12.2 µM; 0.56% of 370,000 active; AID 743126;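 active = inhibition above mean plus 3 SD of compounds lying within the high and low control bounds, cut at about 19% in these data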;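 also: 0% = median of test compound wells and 100% = no enzyme DMSO wells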
OPRM1 ag: OPRM1 agonism in mouse HTR2A counterscreen; shares compounds with HTR2A ag; AID 624380; activation, % at 9.3 µM; U2OS OPRM1 beta-arrestin PathHunter, luminescence; DMSO 0%, DAMGO 9.3 µM 100%; 5.3% of 2,300 active;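 active = mean activation above the mean of DMSO-only wells plus 3 SD, cut at about 0.5% in these data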
HTR2A ag conf: confirmation of mouse HTR2A serotonin receptor agonists; shares compounds with HTR2A ag; CHO-K1 PathHunter beta-arrestin recruitment, luminescence; DMSO 0%, 30 µM serotonin 100%; activation, % at 7.6 µM; 19% of 2,300 active;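 active = mean activation across triplicates above the hit threshold derived in the original primary screen, cut at about 15% in these data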
Numbers without * were called inactive; / = not tested or not shown; ! = repeats disagree. Shown are actives, neighbours in structure and some others; about 2.2% of the full set was active somewhere.

SMILES	HTR5A inv ctr	HTR2A ag	MOR-DOR inv ag	HTR5A ag	OPRM1-OPRD1 ag	HGIII-sPLA2 inh	OPRM1 ag	HTR2A ag conf
O=C(Cc1ccccc1)NNC1CC(=O)N(c2ccc(Oc3ccccc3)cc2)C1=O (stereo not given)	1	17*	10	-1	-2	-2	-1	-2
O=c1c(CN2CCN(c3ccccn3)CC2)coc2ccccc12	3	0	-8	-1	1	2	/	/
CC1COC(c2cccn2Cc2ccccc2Cl)=N1 (stereo not given)	9	24*	-7	-3	1	14	0	-2
COc1ccc(CNC(=S)N2CCN(Cc3ccccc3)CC2)cc1	26	19*	2	5	0	6	0	9
C[C@@H]1CN(c2ccc(N3CCN(C(=O)OC(C)(C)C)C[C@H]3C)cc2C#N)CCN1Cc1ccccc1	/	/	/	/	/	15	/	/
COc1cc(-c2nnc(-c3cc(OC)c(OC)c(OC)c3)o2)cc(OC)c1OC	-4	17*	7	1	-2	3	0	-2
CCOC(=O)CN1C(=O)N[C@@H](c2cccc(C(F)(F)F)c2)[C@H](C(C)=O)[C@H]1C	-1	18*	10	6	-2	-7	-1	-4
CC1=C(C(=O)OCc2ccccc2)C(c2ccccc2OS(=O)(=O)c2ccc(C)cc2)NC(=O)N1CCCC(=O)O (stereo not given)	/	/	/	/	/	3	/	/
CCNC(=O)N(C)[C@H]1C[C@H]2c3[nH]c4c(-c5cccc(C)c5)cccc4c3CCN2C[C@H]1[C@H](C)O	/	/	/	/	/	6	/	/
COc1ccccc1-n1c(=O)c2c3c(sc2n2c(SC(C)C)nnc12)CCC3	-20	16*	17	7	-3	4	-1	4
COc1ccc(N(C(=O)c2ccco2)C(C(=O)NC2CCCCC2)c2cccs2)cc1OC (stereo not given)	-16	7	12	6	-2	-6	/	/
COc1ccccc1CNC(=O)c1n[nH]c2ccccc12	-5	19*	11	7	-2	-6	0	2
CCOC(=O)[C@@]12CN(C(=O)OC(C)(C)C)CC=C1N(Cc1ccc(OC)cc1)C(=O)[C@H]2CC(=O)NCc1cccc(C(F)(F)F)c1	/	/	/	/	/	-11	/	/
NS(=O)(=O)c1ccc(NC(=O)CSc2nnc(-c3cccs3)o2)cc1	/	/	/	/	/	-2	/	/
CN(C(=O)c1cccc(NC(=O)Cc2ccc(NC(=O)C3CCCN(C(=O)CCc4ccccc4)C3)cc2)c1)C1CCCC1 (stereo not given)	2	-2	-16	0	4	-35	/	/
Cc1cnn(CCC(=O)NNC(=S)Nc2cccc(Cl)c2)c1	-15	-9	8	1	-2	12	/	/
N#CC1CCN(c2nc(-c3ccc(Br)cc3)cs2)CC1	/	/	/	/	/	-1	/	/
COc1cccc(Cn2cnc(-c3ccccc3OC)c2-c2cccs2)c1	/	24*	/	/	/	-2	-1	-7
O=C(c1[nH]c(C(F)(F)F)nc1-c1ccccc1)N1CCN(c2cccc(C(F)(F)F)n2)CC1	/	14*	/	/	/	-9	0	4
COC(=O)CCC(=O)NNC(=O)c1ccc([N+](=O)[O-])cc1	-18	14*	6	7	-1	0	0	6
N/C(=N\O)c1ccccc1-n1cccc1	5	15*	5	-2	-1	-2	-1	-3
CCCCc1c(-c2ccccc2OC)ncn1Cc1cc(F)ccc1F	/	/	/	/	/	-4	/	/
CC(C)(C)C(=O)c1c(N)[nH]c(C(=O)c2ccccc2)c1-c1ccc(Cl)cc1Cl	/	16*	/	/	/	-6	0	-1
CCOC(=O)CC1C(=O)NCCN1C(=S)NC(=O)c1ccccc1OC (stereo not given)	-33	16*	-1	-3	0	-2	-1	-3
O=C(O)CCCCCNS(=O)(=O)c1ccc2c3c(cccc13)C(=O)N2	-35	16*	-6	2	1	5	-1	-3
SMILES	HTR5A inv ctr	HTR2A ag	MOR-DOR inv ag	HTR5A ag	OPRM1-OPRD1 ag	HGIII-sPLA2 inh	OPRM1 ag	HTR2A ag conf
CCOC(=O)C1CCN(CC(C)(C)NS(=O)(=O)c2ccc(C)cc2)CC1	-23	20*	-7	5	1	0	-1	2
COc1ccc(-c2c(-c3cc(OC)cc(OC)c3)n(C)c3ccc(-c4ccc5[nH]ccc5c4)cc23)cc1	-13	22*	3	3	-1	11	-1	-3
O=C(NC1CCCC1)C1CCCN1S(=O)(=O)c1cccc2cccnc12 (stereo not given)	-17	22*	0	6	0	14	0	-1
CCOC(=O)C1CCN(C(=O)CN2C(=O)CSc3ccc(S(=O)(=O)N4CCOCC4)cc32)CC1	-10	35*	7	3	-1	-3	0	-1
O=C(Nc1ccc2ccccc2c1)C1CC2CCC1C2 (stereo not given)	/	/	/	/	/	2	/	/
COC(=O)[C@]12C[C@H](CC(=O)N3CCC(c4ccccc4)CC3)C(=O)N(Cc3cccc4ccccc34)C1=C[C@H](C(C)C)O[C@@H]2C1CC1	/	/	/	/	/	-7	/	/
CC1CCCN(C2(O)C(=O)Nc3ccc([N+](=O)[O-])cc32)C1 (stereo not given)	9	17*	11	-3	-2	-9	-1	-2
Cc1cc(C=O)sc1[B-](F)(F)F	-18	15*	3	5	-1	-3	0	10
CC1=CCC2C(=O)N(c3ccc(Br)cc3C)C(=O)C2C1 (stereo not given)	-4	0	14	2	-2	-4	/	/
Cc1nn(C(=O)c2nn(C)cc2[N+](=O)[O-])c(C)c1Cl	-6	-3	17	3	-3	1	/	/
CCOc1ccc(NC(=S)NCc2ccc3c(c2)OCO3)cc1	-2	15*	-3	3	1	10	-1	1
CCn1c(CNC(=O)COc2ccc(C(C)C)cc2)nnc1SCC(=O)Nc1ccccc1C(C)C	14	18*	0	10	0	-21	0	2
COC(=O)C[C@H]1CC[C@@H]2[C@@H](COc3ccc(NC(=O)Nc4cccc(C)c4)cc3C(=O)N2C)O1	/	/	/	/	/	-10	/	/
O=C1C2CCCN2C(=O)N1CCN1CCN(c2ccccc2)CC1 (stereo not given)	2	0	23	0	-5	3	/	/
CCC(CO)Nc1cccc2c1S(=O)(=O)N(Cc1cn(Cc3ccc(F)cc3)nn1)Cc1ccccc1O2 (stereo not given)	/	/	/	/	/	-17	/	/
COc1ccc(NC(=S)N2CCN(Cc3ccccc3)CC2)cc1	2	-2	9	-1	-2	7	/	/
COC(=O)[C@]12C[C@H](CC(=O)NCC34CC5CC(CC(C5)C3)C4)C(=O)N(Cc3ccco3)C1=C[C@H](C1CCCC1)O[C@@H]2C	/	/	/	/	/	-10	/	/
CCN1C(=O)C(=O)N(CC(=O)Nc2cccc(C(F)(F)F)c2)C1=O	12	44*	-10	-3	2	-3	-1	-4

Source: PubChem (The Scripps Research Institute Molecular Screening Center)
